From PubChem
Shown are actives, neighbours in structure and some others; about 27% of the full set was active somewhere.
CYP2C19 inhib = blockers of cytochrome P450 2C19 activity – biochemical, luminescence, ADME assay, primary screen; P33261; CYP2C19 Supersomes, luciferin-H EGE luminescence, 30 min; inhibition, % at 5 µM; 96,000 compounds, 21% hits; AID 778, 2007;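 active = CYP2C19 inhibition above a set limit at 5 µM in the primary screen, cut at about 50% in these data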;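 note: plate controls were negative control wells for no effect and 2.5 mM tranylcypromine positive control for full effect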
EphB4 antag = EphB4-ephrin-B2 interaction antagonists, primary screen, biochemical, TNYL-RAW peptide probe, fluorescence polarization; 97,000 compounds, 0.15% hits; inhibition, % at 7 µM; EphB4 LBD / TNYL-RAW-Alexa532 peptide; AID 720, 2007;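 active = inhibition above the screen-wide mean inhibition plus 3 SD, cut at about 15% in these data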;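 note: 0% = DMSO wells and 100% = excess unlabeled TNYL-RAW peptide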
CYP2C9 activ = human CYP2C9 activators, primary screen, biochemical, luminescence | activation factor at 5 µM | 96,000 compounds, 1.4% hits | AID 1024, 2008 | Cytochrome P450 2C9 (Homo sapiens), P11712 | recombinant CYP2C9, luciferin-H conversion; hits give high values; factor 1 = untreated enzyme, 0 = blocked;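 active = activation factor of 2 or more for CYP2C9 at a 5 µM dose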;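 note: 0 = sulfaphenazole-blocked wells and 1 = vehicle-only wells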
Target sequence (P11712 whole entry, looked up): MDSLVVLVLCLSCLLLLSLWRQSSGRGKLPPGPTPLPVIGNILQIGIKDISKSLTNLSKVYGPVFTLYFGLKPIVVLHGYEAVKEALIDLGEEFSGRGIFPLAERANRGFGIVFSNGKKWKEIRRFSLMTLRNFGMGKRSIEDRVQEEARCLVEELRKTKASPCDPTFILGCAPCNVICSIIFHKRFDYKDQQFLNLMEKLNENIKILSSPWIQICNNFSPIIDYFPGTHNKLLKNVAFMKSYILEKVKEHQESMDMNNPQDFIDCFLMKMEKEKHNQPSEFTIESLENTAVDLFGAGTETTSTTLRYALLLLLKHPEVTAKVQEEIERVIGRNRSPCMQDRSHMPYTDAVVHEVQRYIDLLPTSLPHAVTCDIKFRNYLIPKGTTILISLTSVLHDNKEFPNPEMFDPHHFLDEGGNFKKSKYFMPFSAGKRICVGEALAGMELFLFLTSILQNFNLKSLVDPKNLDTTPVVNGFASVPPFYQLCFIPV
CYP2C19 act = human CYP2C19 activators, primary screen, biochemical, luminescence | activation factor at 5 µM | AID 1025, 2008 | Cytochrome P450 2C19 (Homo sapiens), P33261 | recombinant CYP2C19, luciferin-H EGE luminescence; hits give high values; 0 = fully inhibited enzyme, 1 = untreated enzyme | 96,000 tested, under 10 active;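 active = activation factor of at least 2 at 5 µM in the primary screen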;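 note: 0 = wells with 2.5 mM tranylcypromine and 1 = vehicle-only wells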
CYP2C9 inh = blockers of cytochrome P450 2C9 activity – biochemical, luminescence, ADME assay, primary screen. P11712. CYP2C9 Supersomes, luciferin-H conversion. inhibition, % at 5 µM. 96,000 compounds, 20% hits;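 active = blocking of liver enzyme CYP2C9 beyond about 50% at 5 µM, limit read from the data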
An asterisk follows results filed as active.

For COc1ccc(Cl)cc1N1C(=O)C2CCCN2C1c1ccc(F)cc1 (stereo unspecified) the results were CYP2C19 inhib 49, EphB4 antag 12, CYP2C9 activ 2*, CYP2C19 act 0.5 and CYP2C9 inh -98.
`CNC(=O)COC(=O)c1ccccc1Oc1ccccc1` gave CYP2C19 inhib 34, EphB4 antag -3, CYP2C9 activ 1, CYP2C19 act 0.7 and CYP2C9 inh -3.
For COc1ccccc1NC(=O)CN1CCN(c2ccccc2F)CC1 the results were CYP2C19 inhib 88*, EphB4 antag 3, CYP2C9 activ 0.3, CYP2C19 act 0.1 and CYP2C9 inh 66*.
Screening N#C/C(=C\c1ccc(-c2cccc(Cl)c2)o1)C(=O)Nc1cccc2cccnc12 returned CYP2C19 inhib -2, EphB4 antag -4, CYP2C9 activ 1.3, CYP2C19 act 1 and CYP2C9 inh -26.
For Cc1ccnc(NC(=O)CCC(=O)N(CC(=O)NC2CCCCC2)Cc2ccc3c(c2)OCO3)c1 the results were CYP2C19 inhib 56*, CYP2C9 activ 0.2, CYP2C19 act 0.4 and CYP2C9 inh 76*.
Screening Cc1ccc(S(=O)(=O)Oc2ccccc2N2C(=O)C3CC=CCC3C2=O)cc1 (stereo unspecified) returned CYP2C19 inhib 9, EphB4 antag 3, CYP2C9 activ 0.9, CYP2C19 act 0.9 and CYP2C9 inh 8.
FC(F)(F)c1nnc2ccc(N3CCCC3)nn12 was read as CYP2C19 inhib 25, EphB4 antag -3, CYP2C9 activ 0.7, CYP2C19 act 0.8 and CYP2C9 inh 30.
Cn1c(CSCc2ccccc2Cl)nnc1SCC(=O)Nc1nccs1 was read as CYP2C19 inhib 49, EphB4 antag 5, CYP2C9 activ 0.4, CYP2C19 act 0.5 and CYP2C9 inh 61*.
For N#CCc1ccc(C(=O)c2ccccc2)s1 the results were CYP2C19 inhib 70*, EphB4 antag -2, CYP2C9 activ 0.8, CYP2C19 act 0.3 and CYP2C9 inh 20.
`COc1ccccc1CO/N=C/NC(=O)c1c(OC)ccnc1Oc1ccc(F)cc1` gave CYP2C19 inhib 97*, EphB4 antag -1, CYP2C9 activ 0.2, CYP2C19 act 0 and CYP2C9 inh 77*.
For Cc1cc(C)n(C(=O)CNc2ccccc2Cl)n1 the results were EphB4 antag -1.
CCOCC(O)CSCc1ccc(Cl)cc1 (stereo unspecified) was read as CYP2C19 inhib 38, EphB4 antag 11, CYP2C9 activ 1, CYP2C19 act 0.6 and CYP2C9 inh -2.
Screening O=C(CCn1c(=O)c2ccccc2n(Cc2ccccc2)c1=O)NCc1ccc2c(c1)OCO2 returned CYP2C19 inhib 52*, EphB4 antag 1, CYP2C9 activ 0.7, CYP2C19 act 0.5 and CYP2C9 inh 34.
For CCOC(=O)c1ccc(N(CC(=O)NC2CCCC2)C(=O)CNC(=O)c2ccco2)cc1 the results were CYP2C19 inhib 26, EphB4 antag 14, CYP2C9 activ 0.6, CYP2C19 act 0.7 and CYP2C9 inh 41.
`COc1ccc(NS(=O)(=O)c2ccc(NC(=O)c3cnn4c(C(F)F)cc(-c5ccc(C)cc5)nc34)cc2)cc1` gave CYP2C19 inhib 17, EphB4 antag 5, CYP2C9 activ 0.4, CYP2C19 act 0.8 and CYP2C9 inh 60*.
For Cc1noc(C)c1C(=O)Nc1nnc(-c2ccccc2)s1 the results were CYP2C19 inhib 4, EphB4 antag 6, CYP2C9 activ 0.8, CYP2C19 act 1 and CYP2C9 inh 24.
Screening COc1ccc(-c2ccc(=O)n(CC(=O)Nc3nnc(C(C)C)s3)n2)cc1OC returned CYP2C19 inhib 2, EphB4 antag 4, CYP2C9 activ 0.7, CYP2C19 act 1 and CYP2C9 inh 30.
CN(CC(=O)N1CCCCC1)S(=O)(=O)c1cccc2cccnc12 was read as CYP2C19 inhib 3, CYP2C9 activ 2.1*, CYP2C19 act 1 and CYP2C9 inh -105.
For Cc1cc(NC(=O)c2ccc(C)s2)n(-c2ccccc2)n1 the results were CYP2C19 inhib 76*, EphB4 antag 3, CYP2C9 activ 0.7, CYP2C19 act 0.2 and CYP2C9 inh 27.
`OC(CNCC1COc2ccccc2O1)COCc1cccs1` (stereo unspecified) gave EphB4 antag 5.
Screening CCS(=O)(=O)NCc1ccc2[nH]c3c(c2c1)CCCC3 returned CYP2C19 inhib 38, EphB4 antag 4, CYP2C9 activ 0.3, CYP2C19 act 0.6 and CYP2C9 inh 74*.
For Cc1ccc(S(=O)(=O)c2nc(-c3ccc(F)cc3)oc2SCC(N)=O)cc1 the results were EphB4 antag 4.
COC(=O)c1c(NC(=O)C(C)C)sc2c1C(C(=O)OC)CC2 (stereo unspecified) was read as EphB4 antag 2.
Screening NC(=O)C1CCN(CCCNC2CC(=O)N(Cc3ccc(N4CCCC4=O)cc3)C2=O)CC1 (stereo unspecified) returned EphB4 antag -7.
For COc1ccc(S(=O)(=O)N2CCc3ccccc32)cc1C(=O)OCc1c(C)noc1C the results were CYP2C19 inhib 95*, EphB4 antag -6, CYP2C9 activ 0, CYP2C19 act 0.1 and CYP2C9 inh 99*.
CCc1nnc(NC(=O)CSc2nc3ccccc3s2)s1 was read as CYP2C19 inhib 19, EphB4 antag 8, CYP2C9 activ 0.4, CYP2C19 act 0.8 and CYP2C9 inh 58*.
For CCn1c(CSc2ncccn2)nnc1SCC(=O)N1CCc2ccccc21 the results were CYP2C19 inhib 10, EphB4 antag 5, CYP2C9 activ 1, CYP2C19 act 0.9 and CYP2C9 inh -2.
For Cc1cc(C)cc(N2C(=O)CC(Sc3nnnn3-c3ccccc3)C2=O)c1 (stereo unspecified) the results were CYP2C19 inhib 54*, EphB4 antag 4, CYP2C9 activ 1.5, CYP2C19 act 0.5 and CYP2C9 inh -49.
`Cc1cc(C)n(-c2nc3ccccc3nc2N2CCN(C(=O)c3ccccc3)CC2)n1` gave CYP2C19 inhib 6, EphB4 antag 5, CYP2C9 activ 0.7, CYP2C19 act 0.9 and CYP2C9 inh 26.
For CN(C1=C(N2CCCCC2)C(=O)c2ccccc2C1=O)c1ccccc1 the results were CYP2C19 inhib 95*, EphB4 antag 8, CYP2C9 activ 0.1, CYP2C19 act 0.1 and CYP2C9 inh 90*.
`CC(Sc1ccc2c(c1)OCCO2)C(=O)Nc1ncc(Cl)cc1Cl` (stereo unspecified) gave CYP2C19 inhib 70*, EphB4 antag -6, CYP2C9 activ 0.6, CYP2C19 act 0.3 and CYP2C9 inh 42.
For COC(=O)c1[nH]c2ccc(F)cc2c1NC(=O)Nc1ccc(OC)cc1 the results were CYP2C19 inhib 11, EphB4 antag -4, CYP2C9 activ 1, CYP2C19 act 0.9 and CYP2C9 inh 3.
